Test systems include NCI-H23 lung; NCI-H226 lung; NCI-H322M lung; HOP-62 NSCLC; NCI-H460 lung; HOP-92 NSCLC; NCI-H522 lung; A549/ATCC NSCLC; 786-0 renal; COLO 205 colon; DU-145 prostate; K-562 leukemia; MALME-3M melanoma; MDA-MB-231 breast; RXF 393 renal; SF-268 CNS; SF-295 CNS; SF-539 CNS; UACC-257 melanoma.
Holding throughout (test): NCI-60 one-dose screen, 48 h (100 = growth as untreated, 0 = no growth, -100 = all killed)
Conditions in all cases: 10 µM

Molecules are shown by their SMILES. Compounds without any hit were thinned out: in the full panel of roughly 83,000, 20% have a hit.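 Testing used 96-well plates and a 48-hour single-concentration exposure. Example: -40 means 40% of the starting cells died.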 A number with no mark means an inactive call. The source made the active and inactive calls. How the source made its calls: active means growth percent below 10; inactive means the rest.

Regarding `COc1cc(-c2cc(-c3ccc(C)cc3)nc3nc(N)[nH]c(=O)c23)ccc1Oc1ccnc2cc(Cl)ccc12`, the growth with NCI-H23 lung was 107%; in the assay on NCI-H226 lung, 73.3%; in the assay on NCI-H322M lung, 80.6%; with HOP-62 NSCLC it was 98.4%; with NCI-H460 lung, 96%; in the assay with HOP-92 NSCLC, 70.4%. The growth is 92.5% in the assay on NCI-H522 lung; 78.7% in the assay on A549/ATCC NSCLC; 98.1% in the assay with 786-0 renal; 107% with COLO 205 colon; 87.7% with DU-145 prostate; 74.4% in the assay with K-562 leukemia. Further, the growth with MALME-3M melanoma is 104%; in the assay on MDA-MB-231 breast it was 66.6%; in the assay with RXF 393 renal, 77.8%; in the assay on SF-268 CNS, 77.4%; with SF-295 CNS it was 101%; in the assay on SF-539 CNS it was 103%. For the same compound, the growth with UACC-257 melanoma is 90.1%.
Turning to `COc1cc(CSc2nc3ccc(Cl)cc3c(=O)n2-c2ccccc2)cc(OC)c1OC`, the growth is 79% in the assay on NCI-H23 lung; 89.2% in the assay with NCI-H226 lung; 85.7% with NCI-H322M lung; 72% in the assay on HOP-62 NSCLC; 96.6% with NCI-H460 lung; 89% in the assay on HOP-92 NSCLC. Further, the growth in the assay with NCI-H522 lung is 38.5%; with A549/ATCC NSCLC it was 73.9%; in the assay with 786-0 renal it was 89.3%; in the assay with COLO 205 colon, 84.5%; in the assay with DU-145 prostate, 92.9%; in the assay on K-562 leukemia, 38.2%. The growth with MALME-3M melanoma was 76.5%; in the assay on MDA-MB-231 breast, 63%; in the assay on RXF 393 renal, 68.9%; with SF-268 CNS, 77.7%; in the assay on SF-295 CNS, 84.2%; in the assay with SF-539 CNS it was 78.9%. Moreover, the growth in the assay on UACC-257 melanoma was 89.7%.
As for `CCCCOCCOCCOCc1cc2c(cc1Br)OCO2`, the growth is 99.3% in the assay with NCI-H23 lung; 97.4% in the assay on NCI-H226 lung; 91.8% in the assay on NCI-H322M lung; 92.7% with HOP-62 NSCLC; 111% in the assay with NCI-H460 lung; 85% with HOP-92 NSCLC. The growth with NCI-H522 lung is 80.4%; with A549/ATCC NSCLC it was 91.2%; with 786-0 renal, 100%; with COLO 205 colon it was 107%; in the assay with DU-145 prostate, 107%; in the assay with K-562 leukemia it was 94.7%. Also, the growth in the assay on MALME-3M melanoma was 94.8%; in the assay with MDA-MB-231 breast, 97.1%; in the assay with RXF 393 renal it was 108%; in the assay with SF-268 CNS it was 103%; in the assay with SF-295 CNS it was 100%; with SF-539 CNS, 92.5%. In addition, the growth in the assay with UACC-257 melanoma is 101%.
On to `COc1ccc2c(=O)cc(C(Cl)(Cl)Cl)oc2c1`, for which the growth with NCI-H23 lung was -18.4% (active); with NCI-H226 lung, -29.2% (active); with NCI-H322M lung, -17.6% (active); with HOP-62 NSCLC it was -14.8% (active); in the assay with NCI-H460 lung, -7.69% (active); with HOP-92 NSCLC, -26.1% (active). The growth in the assay with NCI-H522 lung was -51.7% (active); with A549/ATCC NSCLC, -0.889% (active); with 786-0 renal, 8.97% (active); in the assay with COLO 205 colon, -88.4% (active); in the assay on DU-145 prostate, 0.575% (active); in the assay with K-562 leukemia, -12.7% (active). Further, the growth with MALME-3M melanoma is -87.5% (active); with MDA-MB-231 breast it was -31.1% (active); with RXF 393 renal, -72.1% (active); in the assay on SF-268 CNS, -36.4% (active); in the assay with SF-295 CNS, -31.1% (active); in the assay on SF-539 CNS, -27.4% (active). The growth in the assay on UACC-257 melanoma is -48.9% (active).
`O=C(/C=C/c1ccc(Cl)cc1)c1ccc(Br)cc1`: the growth with NCI-H23 lung is 94.6%; with NCI-H226 lung, 108%; in the assay on NCI-H322M lung, 91.2%; with HOP-62 NSCLC it was 97.2%; in the assay with NCI-H460 lung, 109%; in the assay with HOP-92 NSCLC, 111%. Also, the growth in the assay with NCI-H522 lung is 82.6%; in the assay with A549/ATCC NSCLC, 102%; with 786-0 renal, 81.1%; in the assay with COLO 205 colon, 110%; in the assay on DU-145 prostate it was 101%; with K-562 leukemia it was 97.5%. Besides, the growth with MALME-3M melanoma was 102%; in the assay on MDA-MB-231 breast it was 102%; with RXF 393 renal, 114%; with SF-268 CNS, 102%; in the assay with SF-295 CNS, 95.9%; in the assay with SF-539 CNS it was 94%. Further, the growth with UACC-257 melanoma was 106%.
As for `CN(C)c1ccc2c(c1)OC(N)=C(C#N)C2c1ccc2c(c1)CCCN2C` (configuration not stated), the growth with NCI-H23 lung is 33.3%; in the assay with NCI-H226 lung, 37.3%; in the assay on NCI-H322M lung it was 52.3%; in the assay with HOP-62 NSCLC it was 31.7%; in the assay on NCI-H460 lung, 12.4%; in the assay with HOP-92 NSCLC it was 47.1%. Also, the growth is -26.4% (active) with NCI-H522 lung; 27.5% in the assay with A549/ATCC NSCLC; 43.7% in the assay with 786-0 renal; -10.2% (active) in the assay on COLO 205 colon; 25.7% with DU-145 prostate; 16.5% in the assay on K-562 leukemia. In addition, the growth was 67.8% with MALME-3M melanoma; 38.6% with MDA-MB-231 breast; 8.31% (active) in the assay with RXF 393 renal; 49.4% in the assay with SF-268 CNS; -14.4% (active) in the assay on SF-295 CNS; -2.99% (active) with SF-539 CNS. Further, the growth in the assay on UACC-257 melanoma is 54.7%.
For the compound `NC1CCC(Nc2nc(NCc3ccc(-c4ccccc4O)nc3)c3ncn(C4CCCC4)c3n2)CC1` (configuration not stated), the growth was -50.2% (active) in the assay on NCI-H23 lung; -3.35% (active) in the assay on NCI-H226 lung; 10.1% with NCI-H322M lung; -9.04% (active) in the assay with HOP-62 NSCLC; -8.3% (active) with NCI-H460 lung; -17.7% (active) in the assay with HOP-92 NSCLC. Besides, the growth with NCI-H522 lung is -55.2% (active); with A549/ATCC NSCLC, -25.2% (active); in the assay on 786-0 renal, -38.3% (active); in the assay on COLO 205 colon, -70.4% (active); in the assay with DU-145 prostate, -4.56% (active); with K-562 leukemia, -41.2% (active). In addition, the growth was -76.1% (active) in the assay with MALME-3M melanoma; -22% (active) in the assay on MDA-MB-231 breast; -67.4% (active) in the assay with RXF 393 renal; -25.8% (active) with SF-268 CNS; -14.4% (active) in the assay on SF-295 CNS; -81% (active) in the assay on SF-539 CNS. For the same compound, the growth with UACC-257 melanoma is -68.6% (active).
For the compound `CNCCCNCCCN1C(=O)c2ccc3c4c(ccc(c24)C1=O)C(=O)N(CCCNCc1ccccc1OC)C3=O`, the growth with NCI-H23 lung was -31% (active); in the assay on NCI-H226 lung, 8.88% (active); in the assay on NCI-H322M lung it was 1.15% (active); in the assay on HOP-62 NSCLC, 7.81% (active); in the assay on NCI-H460 lung, -16.6% (active); with HOP-92 NSCLC it was -32.1% (active). Further, the growth in the assay on NCI-H522 lung is -52.7% (active); with A549/ATCC NSCLC it was 1.84% (active); in the assay with 786-0 renal, 10.4%; in the assay with COLO 205 colon, -72.8% (active); with DU-145 prostate, -91.5% (active); in the assay on K-562 leukemia, 4.42% (active). For the same compound, the growth in the assay on MALME-3M melanoma was -89.7% (active); with MDA-MB-231 breast, 7.69% (active); in the assay on RXF 393 renal, -11.5% (active); in the assay with SF-268 CNS, 4.85% (active); in the assay with SF-295 CNS, 25.3%; with SF-539 CNS, 24.3%. Further, the growth with UACC-257 melanoma was -80.7% (active).

These data come from PubChem BioAssay (NCI).
